111 molecules from PubChem BioAssay AID1259312 (Keith Lab, Institute of Cancer Science, University of …, 2017) can be followed below.

The campaign covered roughly 4,500 compounds. About 200 (4.4%) were called active. This is one part of a sample in which actives are shown more often than they occur.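 Rule for the calls: active = cell survival measured by absorbance rises more than 2.5-fold over infected cells without compound; inactive = the rest.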

The test can be described thus: survival after telomere uncapping, modulators, primary screen, cell-based (AID 1259312).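 Note: virus expresses mutant telomerase RNA that uncaps telomeres and kills cells; compound added 2 days after infection so exposure lasts 3 days.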 The note with it: HCT116 + Ad-hTR-mut, MTT, 5 d; at 10 µM, active compounds read high.
Turning to `Oc1c(Br)cc(Br)cc1C=Nc1ccc(Br)cc1`, the fold change result is “inactive”.

Take `Cn1cc([N+](=O)[O-])c(C(=O)n2cccn2)n1`: the fold change was -1.36 (inactive).

Consider `C=CCN1C(=O)/C(=C2\SC(=S)N(CCC)C2=O)c2ccccc21`, for which the fold change is -1.1 (inactive).

For the molecule `ClC(Cl)(Cl)C(c1ccc(Br)cc1)c1ccc(Br)cc1`, the fold change is 3.49 (active).

In the case of `N#C/C(=C\c1ccc2c(c1)OCO2)c1ccccn1`, the fold change is -2.23 (inactive).

Regarding `O=C(O)CCCCCn1c(O)c(C2=c3cc(Br)ccc3=NC2=O)sc1=S`, the fold change result was “inactive”.

In the case of `O=S(=O)(c1ccc(NC(=S)Nc2ccccc2)cc1)N1CCCCC1`, the fold change was -2.08 (inactive).

With `Nc1ncnc2nc(SCCOc3ccccc3F)[nH]c12`, the fold change was -1.17 (inactive).

As to `COc1cc2c(Cc3c4c5c(cc(OC)c(OC)c5c5c(OC)c(OC)ccc35)CCN4C)c3c4c(cc(OC)c(OC)c4c2cc1OC)CCN3C`, the fold change was -1.39 (inactive).

For `Oc1ccc(Br)cc1/C=N/c1ccccn1`, the fold change result was “inactive”.

For the molecule `CCc1nnc(NS(=O)(=O)c2ccc(N)cc2)s1`, the fold change is 3.88 (active).

With `O=[N+]([O-])c1ccc(N=Cc2cc(Br)cc(Br)c2O)cc1`, the fold change entry is “active”.

Regarding `Clc1ccc(N=Cc2cccs2)cc1`, the fold change was 1.21 (inactive).

For `CCCCCCCN=C(C)c1c(C(F)(F)F)[nH]n(-c2nc3ccccc3s2)c1=O`, the fold change result was “active”.

Consider `O=C(O)C1OC(O)C(O)C(O)C1O` (stereo unspecified), for which the fold change was -2.05 (inactive).

Turning to `N#Cc1c(N)sc2c1CCCCC2`, the fold change is 3 (active).

As to `COc1ccc(S(=O)(=O)N2CCN(CCO)CC2)cc1`, the fold change is -1.24 (inactive).

Consider `CN(C)c1ccc(C=Nc2ccc3[nH]c(=O)[nH]c3c2)cc1[N+](=O)[O-]`, for which the fold change is -1.64 (inactive).

`COc1ccc(S(=O)(=O)NC(C)C)cc1`: the fold change is -1.48 (inactive).

`COCCCNS(=O)(=O)c1cc(Cl)ccc1Cl`: the fold change was -1.38 (inactive).

Regarding `COC1OC2COC(c3ccccc3)OC2C(O)C1OS(=O)(=O)c1ccc(C)cc1` (stereo unspecified), the fold change is 2.36 (inactive).

Turning to `CCSc1ccc(Sc2ccc(SCC)s2)s1`, the fold change is -1.05 (inactive).

Take `c1ccc(-c2ccc(CSc3nc4ccccc4o3)cc2)cc1`: the fold change is -1.02 (inactive).

With `O=C(O)CCCn1c(=O)n(CCCC(=O)O)c2ccccc21`, the fold change is 3.81 (active).

`COc1ccnc2cc(Cl)ccc12`: the fold change was 1.06 (inactive).

Consider `COc1ccc(C2C3=C(Nc4ncnn42)c2ccccc2CC3)cc1OC` (stereo unspecified), for which the fold change entry was “inactive”.

Turning to `CCN(CC)CCNc1ccc(Cl)cc1[N+](=O)[O-]`, the fold change was 3.03 (active).

Take `O=C(O)CNC(=O)c1cccs1`: the fold change was 1.14 (inactive).

With `O=S(=O)(Nc1cc(Cl)cc(Cl)c1)c1cccs1`, the fold change is -1.41 (inactive).

In the case of `O=C(N=Nc1c(O)[nH]c2ccccc12)c1cc(-c2ccco2)[nH]n1`, the fold change result is “inactive”.

In the case of `O=[N+]([O-])c1ccc(N2CCN(S(=O)(=O)c3cc(Cl)ccc3Cl)CC2)cc1`, the fold change was 5.36 (active).

Regarding `Oc1ccc(Br)cc1C=Nc1ccc(Cl)cn1`, the fold change entry is “inactive”.

In the case of `NCCNC(=O)c1nonc1N`, the fold change was 1.63 (inactive).

For `c1ccc(-c2nc(Sc3nc(-c4ccccc4)nc4ccccc34)c3ccccc3n2)cc1`, the fold change was -1.53 (inactive).

As to `O=S(=O)(NCc1ccc2c(c1)OCO2)c1ccc2ccccc2c1`, the fold change is -1.07 (inactive).

For `CN(C)c1ccc(N2CC(=O)SC2=NC#N)cc1`, the fold change is -2.16 (inactive).

Take `COc1cccc2c(C)nc(N=C(N)N)nc12`: the fold change is 1.65 (inactive).

`O=[N+]([O-])c1ccc2c(c1)oc1ccc(S(=O)(=O)N3CCCC3)cc12`: the fold change is 1.12 (inactive).

Consider `CC(C)CC(=O)NC1CCCCCC1`, for which the fold change is -1.5 (inactive).

With `S=c1[nH]nc(CCc2ccccc2)n1Cc1ccccc1`, the fold change is 1.25 (inactive).

Regarding `O=C(NCCOC(=O)Nc1ccc(Cl)c(Cl)c1)Nc1ccc(Cl)c(Cl)c1`, the fold change was -1.04 (inactive).

On to `Cc1cc(Cl)c2ccccc2n1`, for which the fold change was -1.67 (inactive).

Turning to `Clc1[nH]nc2ccccc12`, the fold change was 1.09 (inactive).

Turning to `CCOC(=O)CC[C@@H](C)[C@H]1CC[C@H]2[C@@H]3[C@H](O)C[C@@H]4C[C@H](O)CC[C@]4(C)[C@H]3C[C@H](O)[C@]12C`, the fold change was -1.19 (inactive).

Regarding `COc1ccc(CC2=CN(C)CC3=C2OC(N)=C(C#N)C3c2ccc(OC)cc2)cc1` (stereo unspecified), the fold change was 1.19 (inactive).

As to `Oc1ccc(Br)c(C=Nc2ccc(-c3ccc(N=Cc4cc(Br)ccc4O)cc3)cc2)c1`, the fold change result was “active”.

Consider `S=c1[nH]nc(Cc2cccc3ccccc23)o1`, for which the fold change was -2.84 (inactive).

Regarding `COC(=O)CCC(C)C1CCC2C3C(C[C@H](O)C12C)C1(C)CC[C@@H](O)CC1C[C@H]3O` (stereo partly specified), the fold change is 4.26 (active).

Take `CCc1sc(/C=C(/C#N)C(=O)OC)cc1[N+](=O)[O-]`: the fold change is -2.59 (inactive).

Consider `CS(=O)(=O)N1CCc2ccccc2C1`, for which the fold change is -1.26 (inactive).

For the molecule `N#CC(C(N)=S)=P(c1ccccc1)(c1ccccc1)c1ccccc1`, the fold change was -1.25 (inactive).

With `O=C1CC(c2ccccc2)CC2=C1C(c1ccc(OC(F)(F)F)cc1)Nc1ccccc1N2` (stereo unspecified), the fold change was -1.06 (inactive).

Consider `OCCOc1c(Cl)cc(Cl)c2cccnc12`, for which the fold change was -1.42 (inactive).

For the molecule `O=S(=O)(NCc1ccc2c(c1)OCO2)c1ccc2oc3ccccc3c2c1`, the fold change is 1.03 (inactive).

Consider `N=C1S/C(=C/c2cn[nH]c2-c2ccc(F)cc2)C(=O)N1c1nonc1N`, for which the fold change is -1.44 (inactive).

On to `O=[N+]([O-])c1ccc(N2CCN(S(=O)(=O)c3ccc4ccccc4c3)CC2)cc1`, for which the fold change was -1.1 (inactive).

In the case of `CC1CC(C)CN(S(=O)(=O)c2ccc(Cl)cc2)C1` (stereo unspecified), the fold change was 3.13 (active).

Take `CCOC(=O)C1=C(C)OC(N)=C(C#N)C1c1cccs1` (stereo unspecified): the fold change is 2.09 (inactive).

`Cn1c2c(c(=O)[nH]c1=O)C(c1ccccc1)C1=C(N2)c2ccccc2C1=O` (stereo unspecified): the fold change was -6.31 (inactive).

As for `COc1ccc(-c2cc(=O)c3ccc(O)cc3o2)cc1`, the fold change is -1.7 (inactive).

As for `Oc1c(Br)cc(Br)cc1C=Nc1ccc(Cl)cc1Cl`, the fold change entry was “active”.

As to `Cc1[nH]nc2c1C1(CCOCC1)C(C#N)=C(N)O2`, the fold change was -1.27 (inactive).

On to `O=C(Cn1c(C(F)(F)F)nc2ccccc21)NC1CCCCC1`, for which the fold change is -1.95 (inactive).

As to `COC(=O)c1nc2ccc(OC)cc2s1`, the fold change is -1.15 (inactive).

As to `CCCCOC1CC[C@@]2(C)C(=CC[C@H]3[C@@H]4CC[C@H]([C@H](C)CCCC(C)C)[C@@]4(C)CC[C@@H]32)C1` (stereo partly specified), the fold change is -1.1 (inactive).

For the molecule `CCC1CCCCN1S(=O)(=O)c1ccc(Cl)cc1` (stereo unspecified), the fold change is -1.26 (inactive).

For the molecule `O=c1[nH]c2cc(NCCCO)c([N+](=O)[O-])cc2[nH]1`, the fold change was -1.46 (inactive).

On to `O=S(=O)(Nc1ccc(S(=O)(=O)Nc2ccccc2Cl)cc1)c1ccc2c(c1)OCCO2`, for which the fold change was -1.07 (inactive).

As to `O=C(O)CCn1cnnn1`, the fold change is -1.36 (inactive).

With `O=C1NC(=S)S/C1=C\c1ccsc1`, the fold change was -1 (inactive).

For `COc1ccc(N2C(=O)/C(=C\N3CCN(C)CC3)SC2=S)cc1`, the fold change was -1.11 (inactive).

In the case of `COC(=O)CNC(=O)c1ccn[nH]1`, the fold change was -1.28 (inactive).

With `CN1C(=O)C(=O)c2cc(Br)ccc21`, the fold change is -1.19 (inactive).

For `S=c1n(CN2CCCCC2)nc(-c2ccccc2)n1-c1ccccc1`, the fold change is 3.46 (active).

Consider `C=CCN(CC=C)C(=O)Cc1cccs1`, for which the fold change is -1.46 (inactive).

Consider `Brc1ccc(C(Br)C(Br)c2ccccc2Br)cc1` (stereo unspecified), for which the fold change was -2.96 (inactive).

As for `Oc1ccc2ccccc2c1C=Nc1ccc(Cl)cn1`, the fold change result is “active”.

`CCN(C(=O)c1sc(NC(=O)CCl)c(C#N)c1C)C1CCCCC1`: the fold change is -1.18 (inactive).

On to `O=c1[nH]c(O)c(C=Nc2ccccc2Br)c(=O)[nH]1`, for which the fold change entry was “inactive”.

In the case of `CC(=O)Nc1nonc1NC(=O)C(F)(F)F`, the fold change is -1.07 (inactive).

With `C=CCOC(=O)c1sc(NC(=O)c2cccs2)nc1C`, the fold change is -1.68 (inactive).

On to `Cc1cc(C)c(C#N)c(SCc2cc(=O)[nH][nH]2)n1`, for which the fold change was 3.11 (active).

As for `Clc1ccc(Cl)c(N=Cc2cc3ccccc3nc2Cl)c1`, the fold change was 1.49 (inactive).

`O=S(=O)(NCCn1cccc1)c1ccc2ccccc2c1`: the fold change was 1.09 (inactive).

As for `CCOC(=O)C1CCN(C(=O)C(=O)N2CCC(C(=O)OCC)CC2)CC1`, the fold change is -1.3 (inactive).

As for `c1ccc(-c2csc(N3CCN(C(c4ccccc4)c4ccccc4)CC3)n2)cc1`, the fold change is 1.15 (inactive).

In the case of `O=C1Nc2ccccc2C1=Nc1cccc(Cl)c1`, the fold change result was “inactive”.

With `COc1ccc(C2C=COc3n[nH]c(-c4ccccc4)c32)cc1OC` (stereo unspecified), the fold change is 2.04 (inactive).

Take `Cc1sc(NC(=O)Cn2nc(C(F)(F)F)cc2C)c(C(N)=O)c1C`: the fold change is -1.23 (inactive).

Regarding `CCCCNC(=O)C(=O)NCCCn1ccnc1`, the fold change was -3.64 (inactive).

Consider `CC(C)OC(=O)/C(C#N)=C\c1cccn1C`, for which the fold change is -3.04 (inactive).

For `O=C(O)c1[nH]c(=O)[nH]c(=O)c1[N+](=O)[O-]`, the fold change was 1.2 (inactive).

In the case of `CCOc1ccc2c(c1)-c1c(ssc1=S)C(C)(C)N2`, the fold change is 5.41 (active).

With `COc1ccc(S(=O)(=O)N2CCCc3ccccc32)cc1`, the fold change is -1.9 (inactive).

With `CC1(C)CC2CC(C)(CN2S(=O)(=O)c2ccc(N)cc2)C1` (stereo unspecified), the fold change is -1.15 (inactive).

Turning to `O=C(c1cccs1)[C@H]1CCCC[C@H]1C(=O)O`, the fold change was 1.2 (inactive).

With `Cc1[nH]c2ccccc2c1C(=O)C(=O)NC(C)(C)C`, the fold change was -1.22 (inactive).

`OCc1ccc(O)c2ncccc12`: the fold change was -7.69 (inactive).

Take `COc1cc2c(cc1N=Cc1cc(Br)ccc1O)oc1ccccc12`: the fold change result is “inactive”.

As to `CN1C(=O)c2ccc([N+](=O)[O-])cc2C1=O`, the fold change was 1.34 (inactive).

Regarding `CC(=O)Nc1sc2c(c1C#N)CCCC2`, the fold change was 1.19 (inactive).

On to `CCCN1CC=C2C(C#N)=C(N)C(C#N)(C#N)[C@H](c3ccsc3)[C@H]2C1`, for which the fold change is 2.9 (active).

With `CCN(CC)CCCN1c2ccccc2Sc2ccc(C(F)(F)F)cc21`, the fold change is 5.26 (active).

Regarding `CC(=O)c1c(O)c(C)c(O)c2c1OC1=CC(=O)C(C(C)=O)C(=O)[C@@]12C` (stereo partly specified), the fold change is -1.06 (inactive).

In the case of `O=[N+]([O-])c1ccc(O)c(N=Cc2cc(Br)cc(Br)c2O)c1`, the fold change result was “active”.

On to `COC(=O)NNC(=O)CCCOc1ccc(Cl)cc1Cl`, for which the fold change was 1.34 (inactive).

Take `NC(=O)c1c(NC(=O)CCC(=O)O)sc2c1CCCC2`: the fold change is -1.38 (inactive).

As for `COC1OC(C)C(OCc2ccccc2)C(O)C1O` (stereo unspecified), the fold change was 1.93 (inactive).

Take `Cc1csc(NC(=O)c2ccnn2C)n1`: the fold change is 1.09 (inactive).

For the molecule `Cc1ccc2c(c1)C(O)(CC(=O)c1ccc3c(c1)OCO3)C(=O)N2` (stereo unspecified), the fold change is -1.44 (inactive).

In the case of `c1ccc2c(c1)nnn2CN1CCN(c2ccc3c(c2)OCO3)CC1`, the fold change is -1.48 (inactive).
